Assay outcomes: PubChem BioAssay, National Center for Advancing Translational Sciences (NCATS)
Sampled rows, rich in hits. Any-hit rate of the full collection: about 10%.
NS1 function inh: qHTS Assay for Inhibitors of Influenza NS1 Protein Function. Potency, µM (top dose mostly 46.1 µM). hit rate 0.4% among 270,000. AID 2326, 2010; calls by dose curve; further: actives are rising curves; nearly all actives have a fitted effect of over 50% in size
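Recovery from NS1-induced slow growth read by OD600 in budding yeast switched to galactose assay medium (pH 6.0, -URA) at 1:100 dilution. Compound 23 nl per well; the matching strain lacking NS1 serves as control.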
Pf growth 48h: Primary qHTS for delayed death inhibitors of the malarial parasite plastid, 48 hour incubation; P. falciparum luciferase growth in erythrocytes, 48 h; Potency, µM (titrated, usually from 28.7 µM), most hits filed as inhibitors; hit rate 5.9% among 310,000
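Cell-based growth assay: transgenic P. falciparum expressing firefly luciferase, cultured in red cells within RPMI 1640 containing 0.5% w/v Albumax, 24 mM bicarbonate and gentamycin. A drop in luciferase activity indicates inhibition.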
SARS PLpro yeast: qHTS of Yeast-based Assay for SARS-CoV PLP. S. cerevisiae expressing SARS-CoV PLpro, growth rescue. Potency, µM (top dose mostly 32.9 µM), actives largely listed as activators. hit rate 0.19% among 330,000; calls by dose curve; further: nearly all actives have a fitted effect of over 55% in size
Pf growth 96h: Primary qHTS for delayed death inhibitors of the malarial parasite plastid, 96 hour incubation. P. falciparum luciferase reporter growth, 96 h. Potency, µM (titrated, usually from 28.7 µM), usual class: inhibitors. hit rate 6.9% among 320,000. AID 504834, 2011
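P. falciparum expressing integrated firefly luciferase grown in erythrocytes (2% hematocrit, 0.05% parasitemia final) with compounds for 96 hours at 37 C, 5% CO2. Growth inhibition read as loss of luminescence after adding luciferase detection reagent.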
A number is an active result. Unless noted, the call rests on the fitted dose curve; in most records, active means well fitted inhibition curve with a large enough effect; inconclusive means small, poorly fitted or top-dose-only effect, or another doubt; inactive means no such curve, though single readings can be large or run the other way.

For C/C(=N/NC(=O)C1CCCN1C(=O)c1ccc([N+](=O)[O-])cc1)c1ccc(Br)cc1 (configuration not stated) the results were NS1 function inh inactive, Pf growth 48h inconclusive, SARS PLpro yeast inactive and Pf growth 96h inactive.
`Cc1ccc(NC(=S)N(Cc2cccs2)Cc2cc3cccc(C)c3[nH]c2=O)cc1` gave NS1 function inh inactive, Pf growth 48h inactive, SARS PLpro yeast inactive and Pf growth 96h 7.4µM.
For Cc1cc2c(cc1C)CSC(c1c(O)ccc3ccccc13)SC2 the results were NS1 function inh inactive, Pf growth 48h 12µM and SARS PLpro yeast inactive.
Screening CCOC(=O)c1ccc(Nc2nnc(C(C)(C)C)c(=O)[nH]2)cc1 returned NS1 function inh inactive, Pf growth 48h 5.22µM, SARS PLpro yeast inactive and Pf growth 96h inconclusive.
`S=C(NCc1ccc2c(c1)OCO2)Nc1ccc(-c2nc3ccccc3[nH]2)cc1` gave NS1 function inh inactive, Pf growth 48h 11.7µM, SARS PLpro yeast inactive and Pf growth 96h 5.22µM.
Screening O=[N+]([O-])c1ccc(COc2ccc(-c3[nH]ncc3-c3ccc(Cl)cc3)c(O)c2)cc1 returned NS1 function inh inactive, Pf growth 48h 2.33µM, SARS PLpro yeast inactive and Pf growth 96h inconclusive.
CCOC(=O)c1cnc(-n2nc(C)cc2C)nc1Nc1ccc2c(c1)OCO2 was read as NS1 function inh inactive, Pf growth 48h inactive, SARS PLpro yeast inactive and Pf growth 96h 15µM.
Screening N/C(Cc1cccc2ccccc12)=N\OC(=O)c1cccs1 returned NS1 function inh inactive, Pf growth 48h 13.1µM, SARS PLpro yeast inactive and Pf growth 96h inactive.
For Cc1ccc(-c2cc(C(=O)N3CCOCC3)c3ccccc3n2)cc1 the results were NS1 function inh inactive, Pf growth 48h inconclusive and SARS PLpro yeast inactive.
Fc1ccc(Sc2ccccc2CNC2=NCCN2)cc1 was read as NS1 function inh inactive, Pf growth 48h 5.9µM, SARS PLpro yeast inactive and Pf growth 96h 2.1µM.
CCOC(=O)c1ccc(NC2c3ccccc3C(=O)N2c2cccnc2)cc1 (configuration not stated) was read as NS1 function inh inactive, Pf growth 48h inactive, SARS PLpro yeast inactive and Pf growth 96h inconclusive.
For Clc1cccc(Nc2ncnc3ccc(Br)cc23)c1 the results were NS1 function inh inactive, Pf growth 48h 3.7µM, SARS PLpro yeast inactive and Pf growth 96h 4.1µM.
CCc1cc(=O)oc2cc(OCC(=O)O)c(Cl)cc12 was read as NS1 function inh inactive, Pf growth 48h inactive and SARS PLpro yeast inactive.
`COc1ccc(NC(C)C(=O)Nc2ccc(C#N)cc2)cc1Cl` (configuration not stated) gave NS1 function inh inactive, SARS PLpro yeast inactive and Pf growth 96h 2.33µM.
COc1ccc(OCCCC(=O)NC(C)c2ccccc2)cc1 (configuration not stated) was read as NS1 function inh inactive, SARS PLpro yeast inactive and Pf growth 96h 9.3µM.
For CCC(C)[C@H]1COCCS(=O)(=O)N1Cc1ccc(Br)cc1 (some centres not stated) the results were NS1 function inh inactive, Pf growth 48h inactive, SARS PLpro yeast inactive and Pf growth 96h inconclusive.
For CC(C)NCC(O)c1ccc2ccccc2c1 (configuration not stated) the results were Pf growth 48h 1.47µM and Pf growth 96h 4.65µM.
Screening COc1ccc(C)cc1NC(=O)C1CCCN(S(=O)(=O)c2ccc3c(c2)CCCN3C(C)=O)C1 (configuration not stated) returned NS1 function inh inactive, Pf growth 48h inconclusive, SARS PLpro yeast inactive and Pf growth 96h inconclusive.
For Cc1cccc2c1cnn2C(=O)CCC(=O)NCc1ccc(F)cc1 the results were NS1 function inh inactive, Pf growth 48h inactive, SARS PLpro yeast inconclusive and Pf growth 96h 15µM.
`CC(C)(C)c1ccc(-c2nc(C#N)c(N3CCC(C(N)=O)CC3)o2)cc1` gave NS1 function inh inactive, Pf growth 48h inconclusive, SARS PLpro yeast inactive and Pf growth 96h inconclusive.
For COc1cc(NS(C)(=O)=O)ccc1Nc1c2ccccc2nc2ccccc12 the results were NS1 function inh inactive, Pf growth 48h 1µM and Pf growth 96h 0.93µM.
`Cc1c(C(=O)Nc2cccc([N+](=O)[O-])c2)sc2ncn(CC(=O)N3CCOCC3)c(=O)c12` gave NS1 function inh inactive, Pf growth 48h inactive, SARS PLpro yeast inactive and Pf growth 96h inactive.
For Cc1ccc(CNC(=O)CCn2cc(-c3ccc(C)cc3)nc2-c2ccncc2)cc1 the results were NS1 function inh inactive, Pf growth 48h inconclusive, SARS PLpro yeast inactive and Pf growth 96h 9.28µM.
Screening COc1cccc(NC(=O)CSc2nnc3ccc(-c4ccncc4)nn23)c1 returned Pf growth 48h inactive, SARS PLpro yeast inactive and Pf growth 96h inactive.
`CCN(CC)C(=O)Cn1cc(SCC(=O)NC)c2ccccc21` gave Pf growth 48h inactive, SARS PLpro yeast inactive and Pf growth 96h 12µM.
For N#CC(C#N)=CNCCN1CCN(C=C(C#N)C#N)CC1 the results were NS1 function inh inactive.
Screening Nc1nc(Nc2ccc(Cl)cc2)nc2ccccc12 returned NS1 function inh inactive, SARS PLpro yeast inactive and Pf growth 96h inconclusive.
Screening COc1cc2c(=O)n(-c3ccc(C)cc3)c(=O)n(CC(=O)c3ccc4c(c3)OCO4)c2cc1OC returned NS1 function inh inactive, Pf growth 48h 12µM, SARS PLpro yeast inactive and Pf growth 96h inactive.
COc1ccc(C(=O)OCC(=O)NCCc2ccc(F)cc2)cc1S(=O)(=O)N1CCOCC1 was read as SARS PLpro yeast inactive.
For CCOc1ccc(S(=O)(=O)NCCCN2CCOCC2)c2ccccc12 the results were NS1 function inh inactive, Pf growth 48h inactive, SARS PLpro yeast inactive and Pf growth 96h inactive.
COc1cccc(CN2CCNC(=O)C2CC(=O)NCc2cc(C(C)C)no2)c1 (configuration not stated) was read as NS1 function inh inactive, Pf growth 48h inactive, SARS PLpro yeast inactive and Pf growth 96h inactive.
Cc1ccc(S(=O)(=O)N2CCOCC2)cc1NC(=O)COC(=O)C1(C)CC1(Cl)Cl (configuration not stated) was read as SARS PLpro yeast inactive.
`Cc1ccc(S(=O)(=O)N2CCN(C(=O)c3n[nH]c4ccccc34)CC2)cc1` gave Pf growth 48h 2.62µM, SARS PLpro yeast inactive and Pf growth 96h 11.7µM.
Screening O=C(COC(=O)c1cnccn1)NCCc1ccc(Cl)cc1 returned Pf growth 48h inactive, SARS PLpro yeast inactive and Pf growth 96h inactive.
Screening Cc1ccc(C(=O)COC(=O)CNC(=O)c2ccccc2)s1 returned Pf growth 48h inactive, SARS PLpro yeast inactive and Pf growth 96h inactive.
For Cc1sc2cc(-c3cccc([N+](=O)[O-])c3)c(-c3cccc([N+](=O)[O-])c3)c[n+]2c1C the results were NS1 function inh inactive, Pf growth 48h 0.928µM, SARS PLpro yeast inactive and Pf growth 96h 0.828µM.
COc1cccc(NC(=O)COC(=O)c2sccc2C)c1 was read as SARS PLpro yeast inactive.
